Rows were chosen to be rich in hits. Some 4.1% of all compounds tested hit in one or more screens of this group.
DAX1 inh-1: blocks DAX1 repression of SF-1 activated StAR promoter; HEK293T StAR-luciferase reporter, SF-1/DAX-1 repression relief; inhibition, % at 6.8 µM; hit rate 1.1% among 370,000;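 active = inhibition above the mean over all tested compounds plus 3 SD, cut at about 3.6% in these data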;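 also: higher inhibition means more luminescence from relief of DAX-1 repression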
hgDAF12 agonist: activates the H. glycines DAF-12 receptor ligand-binding domain. hit rate 1.8% among 370,000. HEK293 GAL4-hgDAF12 UAS-luciferase reporter, agonist luminescence; normalized to butyrate control. activation, % at 6.8 µM;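 active = activation above a cutoff set at the mean of all screened compounds plus 3 SD, cut at about 10% in these data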
ssDAF12 agonist: S. stercoralis DAF-12 activation, primary screen. HEK293 ssDAF-12/GRIP1 lit1-tk-luc reporter, luminescence; % of 3 µM dafachronic acid response. activation, % at 6.8 µM. hit rate 1% among 370,000. AID 652126;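 active = activation above the mean over all tested compounds plus 3 SD, cut at about 0.9% in these data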
hcDAF12 agonist: activators of H. contortus DAF-12 nuclear receptor | hit rate 1.4% among 370,000 | AID 652067 | activation, % at 6.8 µM | HEK293 hcDAF-12 lit1-tk-luc reporter, luminescence; 0% DMSO, 100% Δ7-dafachronic acid;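 active = activation above the mean of all tested compounds plus 3 SD, cut at about 5.5% in these data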
DAX1 inh-2: inhibitors of human orphan nuclear receptor DAX1 (NR0B1); P51843; HEK293 Gal4-DAX1 luciferase reporter, luminescence; inhibition, % at 6.75 µM; hit rate 0.99% among 340,000;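 active = inhibition above the mean over all tested compounds plus 3 SD, cut at about 4.2% in these data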;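 also: inhibition shows as a rise in luminescence from relieved DAX1 repression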
Target sequence (P51843 207-470 limits assumed): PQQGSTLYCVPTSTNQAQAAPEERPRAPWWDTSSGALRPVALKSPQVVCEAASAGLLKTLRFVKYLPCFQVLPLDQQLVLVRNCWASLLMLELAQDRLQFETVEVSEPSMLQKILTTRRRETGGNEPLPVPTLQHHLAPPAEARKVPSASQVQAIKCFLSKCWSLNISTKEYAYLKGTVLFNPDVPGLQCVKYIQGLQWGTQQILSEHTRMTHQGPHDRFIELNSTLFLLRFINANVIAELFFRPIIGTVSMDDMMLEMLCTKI
hgDAF12 ag: confirmation of H. glycines DAF-12 agonists; activation, % at 6.8 µM; hit rate 80% among 3,300; shares compounds with hgDAF12 agonist; HEK293 GAL4-hgDAF12 luciferase reporter, agonist mode; percent of butyrate response;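 active = mean activation over triplicate wells above the hit cutoff derived from the earlier primary screen, cut at about 11% in these data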
LXRb DAF12 ctr: activates human LXR-beta, counter-screen for DAF-12 agonists | shares compounds with hgDAF12 agonist | HEK293 Gal4-LXR luciferase reporter, 24 h | activation, % at 6.8 µM | 3,300 tested, under 10 active;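 active = mean activation of the triplicate above a set limit carried over from the primary screen, none filed active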
Target sequence (P55055 whole entry, looked up, the tested form may be a part): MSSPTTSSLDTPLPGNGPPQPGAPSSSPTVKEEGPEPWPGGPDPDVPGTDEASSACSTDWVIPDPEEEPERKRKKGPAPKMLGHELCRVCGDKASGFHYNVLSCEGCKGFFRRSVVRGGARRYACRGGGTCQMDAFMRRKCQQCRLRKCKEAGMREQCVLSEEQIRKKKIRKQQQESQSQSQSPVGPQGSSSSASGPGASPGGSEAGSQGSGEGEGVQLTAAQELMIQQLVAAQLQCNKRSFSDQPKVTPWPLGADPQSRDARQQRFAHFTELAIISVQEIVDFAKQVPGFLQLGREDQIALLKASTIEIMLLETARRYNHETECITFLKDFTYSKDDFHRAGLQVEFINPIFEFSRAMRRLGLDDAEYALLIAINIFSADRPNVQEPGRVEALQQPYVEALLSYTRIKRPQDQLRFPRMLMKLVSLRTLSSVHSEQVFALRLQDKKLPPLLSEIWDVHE
Large screens that a line does not name were inactive (follow-up assays come after a bar, where shown).

CCOC(=O)c1sc2nc(-c3cccnc3)ccc2c1N	hgDAF12 agonist 21.6 | hgDAF12 ag 17.2 | LXRb DAF12 ctr inactive
O=C(Nc1ccc(Cl)cc1)c1ccc2c(c1)OCO2	hgDAF12 agonist 13, hcDAF12 agonist 5.6 | hgDAF12 ag 20 | LXRb DAF12 ctr inactive
CC(=O)N[C@@H]1C[C@@H]2O[C@@H](CO)CC[C@@H]2O[C@@H]1CCc1ccc(C#CC2(O)CCCC2)cc1	none (no result: DAX1 inh-2)
O=C(Nc1ccc(N2CCOCC2)c(Cl)c1)c1cccc(F)c1	hgDAF12 agonist 14 | hgDAF12 ag 16 | LXRb DAF12 ctr inactive
CC(C)N(Cc1ccccc1)C(=O)COC(=O)C1CCCCC1	none
CSc1ccc(/C=N/NC(=O)c2cccc(O)c2)cc1	DAX1 inh-1 4.1, hgDAF12 agonist 15 | hgDAF12 ag 18 | LXRb DAF12 ctr inactive
CCCOc1ccc(NC(=O)CC2C(=O)N(Cc3ccccc3)C(=S)N2Cc2cccs2)cc1 (stereo unspecified)	none
Cc1ccc(Nc2nc(C)cs2)cc1	hgDAF12 agonist 16.4 | hgDAF12 ag 14.1 | LXRb DAF12 ctr inactive
CCCC1CCC2(CC1)CCC2OC(=S)NCc1cccc(OC)c1 (stereo unspecified)	none (no result: DAX1 inh-1, DAX1 inh-2)
CCOC(=O)N1CCN(C(=O)C[C@H]2C[C@@]3(C(=O)OCC)CCCC4=C3N(CCC4)C2=O)CC1	none (no result: DAX1 inh-2)
COc1ccc(C(=O)NNC(=O)CSc2nnc(-c3cccnc3)o2)cc1	none
Cc1ccc(S(=O)(=O)N2CCCC(C(=O)NCc3ccco3)C2)cc1 (stereo unspecified)	none (no result: DAX1 inh-2)
COc1ccc(C2(C)NC(=O)N(CC(=O)Nc3ccc(-c4nc5ccc(C)cc5s4)cc3)C2=O)cc1 (stereo unspecified)	hgDAF12 agonist 19 (no result: DAX1 inh-2) | hgDAF12 ag 11 | LXRb DAF12 ctr inactive
CCC1(c2ccc(F)cc2)NC(=O)N(CC(=O)Nc2ccc(-c3nc4ccc(C)cc4s3)cc2)C1=O (stereo unspecified)	DAX1 inh-1 3.8, hgDAF12 agonist 20 | hgDAF12 ag 16 | LXRb DAF12 ctr inactive
CN(CC(=O)N1CCc2ccccc21)S(=O)(=O)c1cccs1	hgDAF12 agonist 13 | hgDAF12 ag 12 | LXRb DAF12 ctr inactive
COc1ccccc1CNC(=O)COC(=O)C1CCN(S(=O)(=O)c2c(Cl)cccc2Cl)CC1	none
CCn1c(SCC(=O)NC2CCCC2)nc2c(c1=O)SCC2	none
COc1cccc(-c2nc(=S)c3c(o2)CCCC3)c1	DAX1 inh-1 3.7, hgDAF12 agonist 13.4, DAX1 inh-2 5.1 | hgDAF12 ag 17.3 | LXRb DAF12 ctr inactive
O=C(Nc1ccc([N+](=O)[O-])cc1)Nc1ccon1	none
Brc1ccc(-c2csc(N3CCOCC3)n2)cc1	DAX1 inh-1 4.1, hgDAF12 agonist 19, DAX1 inh-2 7.5 | hgDAF12 ag 11 | LXRb DAF12 ctr inactive
O=C(Nc1ccc2sccc2c1)c1cccc(N2C(=O)CCC2=O)c1	DAX1 inh-1 4.2, hgDAF12 agonist 17 | hgDAF12 ag 13 | LXRb DAF12 ctr inactive
CCOC(=O)[C@]12CCCC=C1N(Cc1ccc(OC)cc1)C(=O)[C@@H]2CC(=O)NCCc1ccccc1OC	none (no result: DAX1 inh-2)
Cn1c(NCCc2ccncc2)nc2cc(-c3ccccc3)sc2c1=O	none (no result: DAX1 inh-2)
C/C(=N\NC(=O)c1cccs1)c1ccncc1	hgDAF12 agonist 15 | hgDAF12 ag inactive | LXRb DAF12 ctr inactive
C=CCN=Cc1sc2ccc(OCC)cc2c1O	hgDAF12 agonist 14, hcDAF12 agonist 5.6 (no result: DAX1 inh-2) | hgDAF12 ag inactive | LXRb DAF12 ctr inactive
O=C(c1ccccc1)c1ccc(N2CCOCC2)c(F)c1	hgDAF12 agonist 16.0 | hgDAF12 ag 13.9 | LXRb DAF12 ctr inactive
O=C(NNC(=S)Nc1ccc(Cl)cc1)c1cccs1	hgDAF12 agonist 14.2 | hgDAF12 ag inactive | LXRb DAF12 ctr inactive
Cc1ccc(S(=O)(=O)N2c3ccccc3C[C@H]2CCC(=O)c2ccccc2)cc1	none (no result: DAX1 inh-1, DAX1 inh-2)
CCC(C(=O)NC(C)(C)C)N(C(=O)Cn1nnc(-c2cccs2)n1)c1cnc2ccccc2c1 (stereo unspecified)	none
Cc1ccc(Nc2nc(CSc3nnc(-c4ccccc4)n3C)cs2)cc1	hgDAF12 agonist 14 | hgDAF12 ag 12 | LXRb DAF12 ctr inactive
CCc1ccc(-c2cn3c(n2)SCC3)cc1	DAX1 inh-1 4.0, hgDAF12 agonist 16 | hgDAF12 ag 14 | LXRb DAF12 ctr inactive
O=C1/C(=C/c2ccc(O)cc2)COc2ccccc21	hgDAF12 agonist 15 | hgDAF12 ag 12 | LXRb DAF12 ctr inactive
Cc1ccc(NC(=O)NCC2CC2(Cl)Cl)cc1 (stereo unspecified)	hgDAF12 agonist 13 | hgDAF12 ag inactive | LXRb DAF12 ctr inactive
O=c1/c(=C\c2ccc3c(c2)OCO3)sc2n1CCCN=2	hgDAF12 agonist 19, DAX1 inh-2 4.6 | hgDAF12 ag 14 | LXRb DAF12 ctr inactive
Nc1ccccc1C#Cc1ccc2[nH]ccc2c1	hgDAF12 agonist 14, DAX1 inh-2 7.2 | hgDAF12 ag 12 | LXRb DAF12 ctr inactive
Cc1occc1C(=O)N/N=C/c1ccc2c(c1)OCO2	hgDAF12 agonist 16, hcDAF12 agonist 5.7 | hgDAF12 ag 21 | LXRb DAF12 ctr inactive
COC(=O)[C@]12C[C@H](CC(=O)NCC34CC5CC(CC(C5)C3)C4)C(=O)N(Cc3ccc4c(c3)OCO4)C1=C[C@H](COCc1ccccc1)O[C@@H]2C	none (no result: DAX1 inh-2)
O=C(Nc1ccc(NC(=O)c2ccccc2F)cn1)c1ccco1	hgDAF12 agonist 14.4 | hgDAF12 ag inactive | LXRb DAF12 ctr inactive
S=C(SCc1c(Cl)cccc1Cl)N1CCSCC1	none (no result: DAX1 inh-2)
O=C(Cc1ccccc1F)Nc1nnc(-c2cccnc2)s1	none (no result: DAX1 inh-2)
O=C1c2ccccc2C(=O)N1CCc1c[nH]c2ccccc12	DAX1 inh-1 3.6, hgDAF12 agonist 19, DAX1 inh-2 13 | hgDAF12 ag 13 | LXRb DAF12 ctr inactive
COc1ccccc1CNC(=O)C1CCCN1S(=O)(=O)c1ccc2c(c1)C(C)(C)C(=O)N2C (stereo unspecified)	none (no result: DAX1 inh-2)
Cc1ccc(/C=C2/C(=O)c3ccc(C(=O)O)cc3C2=O)o1	none
O=C(CCCN1CCOCC1)c1ccc2c(c1)OCCO2	hgDAF12 agonist 17 | hgDAF12 ag 14 | LXRb DAF12 ctr inactive
COc1ccc(CCC(=O)NNC(=S)NCc2ccc(F)cc2)cc1	hgDAF12 agonist 14 | hgDAF12 ag inactive | LXRb DAF12 ctr inactive
O=C(Nc1ccc2c(c1)OCCO2)c1ccc(Cl)cc1	hgDAF12 agonist 15 | hgDAF12 ag 15 | LXRb DAF12 ctr inactive
C/C(=N\Nc1ccc([N+](=O)[O-])cc1)c1ccc(O)cc1	hgDAF12 agonist 16 (no result: DAX1 inh-2) | hgDAF12 ag inactive | LXRb DAF12 ctr inactive
c1ccc(OCc2nc(-c3cccs3)no2)cc1	hgDAF12 agonist 16 | hgDAF12 ag 13 | LXRb DAF12 ctr inactive
O=C(NN=Cc1cc(=O)[nH]c(=O)[nH]1)c1ccncc1	none
CC(/C=C/c1ccc(OCc2ccccc2)cc1)=N\O	hgDAF12 agonist 14, hcDAF12 agonist 6.1 | hgDAF12 ag 13 | LXRb DAF12 ctr inactive
O=C(CSC(=S)N1CCSCC1)c1ccc(Cl)cc1	hgDAF12 agonist 13.3 | hgDAF12 ag 13.5 | LXRb DAF12 ctr inactive
COc1ccc(C2CC(=O)C(c3ccc4ccccc4c3)=CN2Cc2ccccc2)cc1 (stereo unspecified)	none (no result: DAX1 inh-2)

Screens as filed in PubChem.
